# PubChem BioAssay (EPA / NIEHS)
# Inconclusive results are not listed. Active and inactive are the calls of the source. How the source made its calls, unless noted: active means hit-call score of the fitted dose curve at least 0.9, where 1 is the maximum; inactive means score below 0.9.
# Experiments:
# [1] = CCTE_Shafer_MEA_acute_spike_number: CCTE's Neural Acute Assay for Total Number of Spikes, Shafer Lab (AID 2284008)
# In short: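 Rat primary cortical neurons on 48-well MEA plates, DIV 13 or 15, at 37 C. 40 min baseline then 40 min with compound (0.03-40 uM); spikes detected at 8x rms noise, expressed as percent change from baseline.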
# [2] = CCTE_Shafer_MEA_acute_firing_rate_mean: CCTE's Neural Acute Assay for Mean Firing Rate, Shafer Lab (AID 2284009);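 further: analyzed for loss of signal so actives lower firing rate relative to DMSO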
# In short: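 Primary rat cortical neurons on 16-electrode MEA wells were exposed on DIV 13 or 15 to compound (0.03-40 uM). Spike counts per recording time, averaged over electrodes, were compared between 40-min baseline and 40-min post-exposure recordings as percent change.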
# [3] = CCTE_Harrill_HTTr_Viability_MCF7: CCTE's 6-hour Cell Viability Assessment for the High-Throughput Transcriptomics (HTTr) Platform, in MCF-7 cells cultured in DMEM + 10% fetal bovine serum, Harrill Lab (AID 2284010)
# In short: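 Read-out is propidium iodide gain of signal by high-content imaging, reflecting membrane integrity loss. Measurements are taken 6 h after dosing, eight concentrations per chemical, with DMSO serving as baseline for bidirectional curve fitting.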
# [4] = CCTE_Harrill_HTTr_Apoptosis_MCF7: CCTE's 6-hour Apoptosis Assessment for the High-Throughput Transcriptomics (HTTr) Platform, in MCF-7 cells cultured in DMEM + 10% fetal bovine serum, Harrill Lab (AID 2284011)
# In short: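 MCF-7 cells in DMEM + 10% FBS exposed 6 h to chemicals over an eight-point dilution series. Caspase-3/7 activation imaged by high-content CellEvent Green staining; fitted bidirectionally versus DMSO.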
# [5] = CCTE_Shafer_MEA_acute_burst_number: CCTE's Neural Acute Assay for Single-Electrode Bursts, Shafer Lab (AID 2284013)
# In short: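 Primary rat cortical neurons on 16-electrode MEA wells, DIV 13 or 15, exposed to compound (0.03-40 uM; ≥3 wells); 40-min recordings at 37 C before and after treatment. Burst count expressed as percent change from baseline, DMSO as negative control.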
# [6] = CCTE_Harrill_HTTr_CellCount_MCF7: CCTE's Cell Proliferation Assessment for the High-Throughput Transcriptomics (HTTr) Platform, Harrill Lab (AID 2284012; active means hit-call score of the fitted dose curve at least 0.9, where 1 is the maximum;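 further: cells exposed to compound for six hours; intended direction is loss of nuclei count meaning fewer cells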)
# In short: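 Cell count served as viability reporter: loss of Hoechst-stained nuclei, counted by high content imaging, marks decreased growth or survival. Exposure was 6 h in MCF-7 cells across eight concentrations, with DMSO as baseline.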
structure (smiles),measurement,setting,value
CC(=O)C(C)=CC1C(C)=CCCC1(C)C (configuration not stated),outcome,[1],inactive
same,outcome,[2],inactive
same,outcome,[3],inactive
same,outcome,[4],inactive
same,outcome,[5],inactive
Nc1ccc(S(=O)(=O)c2ccc(N)cc2)cc1,outcome,[3],inactive
same,outcome,[4],inactive
same,outcome,[6],inactive
CCCCCCCCCCCCCCCC,outcome,[3],inactive
same,outcome,[4],inactive
CCCCCC(=O)O,outcome,[3],inactive
same,outcome,[4],inactive
COCCOC[C@H](CC1(C(=O)NC2CCC(C(=O)O)CC2)CCCC1)C(=O)Oc1ccc2c(c1)CCC2 (some centres not stated),outcome,[3],inactive
same,outcome,[4],inactive
Nc1nc(N)c2nc(CNc3ccc(C(=O)N[C@@H](CCC(=O)O)C(=O)O)cc3)cnc2n1,outcome,[1],inactive
same,outcome,[2],inactive
same,outcome,[5],inactive
Nc1ccc2c(c1)C(=O)c1ccccc1C2=O,outcome,[1],inactive
same,outcome,[2],inactive
same,outcome,[3],inactive
same,outcome,[4],inactive
same,outcome,[5],inactive
CCCCOC(=O)CCCCCCCCC(=O)OCCCC,outcome,[3],inactive
same,outcome,[4],inactive
CC(=O)OCCOCCOCCOC(C)=O,outcome,[3],inactive
same,outcome,[4],inactive
Cc1ccc(C)c(C)c1,outcome,[3],inactive
same,outcome,[4],inactive
CCCCN(CCCC)CCCC,outcome,[3],inactive
same,outcome,[4],inactive
C[C@]12C=CC(=O)C=C1CC[C@@H]1[C@@H]2C(=O)C[C@@]2(C)[C@H]1CC[C@]2(O)C(=O)CO,outcome,[3],inactive
same,outcome,[4],inactive
same,outcome,[6],inactive
Cc1cc(NC(=O)C(=O)O)cc(C)c1Oc1ccc(O)c2c1CCC2,outcome,[3],inactive
same,outcome,[4],inactive
C1CCC(SSC2CCCCC2)CC1,outcome,[3],inactive
same,outcome,[4],inactive
O=c1c(O)c(-c2ccc(O)c(O)c2)oc2cc(O)cc(O)c12,outcome,[3],inactive
same,outcome,[4],inactive
CCOc1ccc2c(c1)C(C)=CC(C)(C)N2,outcome,[3],inactive
same,outcome,[4],inactive
CCCCCCOCCO,outcome,[3],inactive
same,outcome,[4],inactive
COc1cc(/C=C/C(=O)CC(=O)/C=C/c2ccc(O)c(OC)c2)ccc1O,outcome,[3],inactive
same,outcome,[4],inactive
same,outcome,[6],inactive
CC1(C)CC(N=C=O)CC(C)(CN=C=O)C1 (configuration not stated),outcome,[3],inactive
same,outcome,[4],inactive
CC(C)c1ccc(C(=O)N=C(N)N)cc1S(C)(=O)=O,outcome,[3],inactive
same,outcome,[4],inactive
same,outcome,[6],inactive
CC(=O)OC/C=C(\C)CCC=C(C)C,outcome,[3],inactive
same,outcome,[4],inactive
COCCOCCOC,outcome,[3],inactive
same,outcome,[4],inactive
same,outcome,[6],inactive
CCCCCCCCCCCCCCCCCC(=O)O,outcome,[1],inactive
same,outcome,[2],inactive
same,outcome,[3],inactive
same,outcome,[4],inactive
same,outcome,[5],inactive
COc1cc(-c2nc(NC(=O)c3cc4cc(C)cc(C)c4n3CC(=O)O)sc2CCC2CCCCC2)c(OC)cc1Cl,outcome,[3],inactive
same,outcome,[4],inactive
COc1cccc2c1C(=O)c1c(O)c3c(c(O)c1C2=O)C[C@@](O)(C(=O)CO)C[C@@H]3O[C@H]1C[C@H](N)[C@H](O)[C@H](C)O1,AC50,[3],37.5 µM (active)
same,AC50,[4],90.8 µM (active)
OC[C@@H](O)[C@@H](O)[C@H](O)[C@H](O)CO,outcome,[3],inactive
same,outcome,[4],inactive
same,outcome,[6],inactive
O=c1[nH]cc(F)c(=O)[nH]1,outcome,[3],inactive
same,outcome,[4],inactive
same,outcome,[6],inactive
O=[N+]([O-])C(CO)(CO)CO,outcome,[3],inactive
same,outcome,[4],inactive
same,outcome,[6],inactive
O=C(OCCCCCOC(=O)c1ccccc1)c1ccccc1,outcome,[3],inactive
same,outcome,[4],inactive
same,outcome,[6],inactive
CC1=C(/C=C/C(C)=C/C=C/C(C)=C/CO)C(C)(C)CCC1,outcome,[3],inactive
same,outcome,[4],inactive
same,outcome,[6],inactive
CCCCCCCCCCCC(=O)OC,outcome,[3],inactive
same,outcome,[4],inactive
same,outcome,[6],inactive
Cc1cccc([N+](=O)[O-])c1C,outcome,[3],inactive
same,outcome,[4],inactive
same,outcome,[6],inactive
NC(=O)Cn1c(=O)cc(CCN2CCN(c3nccc4sccc34)CC2)c2ccc(F)cc21,outcome,[3],inactive
same,outcome,[4],inactive
same,outcome,[6],inactive
CC1(C)NC(=O)NC1=O,outcome,[3],inactive
same,outcome,[4],inactive
same,outcome,[6],inactive
CCCCCCCCCCCCCO,outcome,[3],inactive
same,outcome,[4],inactive
same,outcome,[6],inactive
CCc1c(C(=O)NN2CCCCC2)nn(-c2ccc(Cl)cc2Cl)c1-c1ccc(Br)cc1,outcome,[3],inactive
same,outcome,[4],inactive
same,outcome,[6],inactive
O=C(N[C@@H](Cc1ccccc1)[C@@H](O)C(=O)N1C[C@@H](O)[C@@H](O)C1)c1cc2cc(Cl)ccc2[nH]1,outcome,[3],inactive
same,outcome,[4],inactive
same,outcome,[6],inactive
Cc1cccc(C)c1O,outcome,[3],inactive
same,outcome,[4],inactive
same,outcome,[6],inactive
Cc1cc(=O)[nH]c(=S)[nH]1,outcome,[3],inactive
same,outcome,[4],inactive
same,outcome,[6],inactive
CCNc1cccc(C)c1,outcome,[3],inactive
same,outcome,[4],inactive
same,outcome,[6],inactive
Cc1nc(C)nc(N2C[C@@H](C)N(c3ccnc([C@@H](C)O)n3)[C@@H](C)C2)n1,outcome,[3],inactive
same,outcome,[4],inactive
same,outcome,[6],inactive
COC(=O)c1ccc(O)cc1,outcome,[3],inactive
same,outcome,[4],inactive
same,outcome,[6],inactive
CCCCCCCCCCC,outcome,[3],inactive
same,outcome,[4],inactive
same,outcome,[6],inactive
CCCCc1ccc2c(n1)[C@@H](c1ccc(OC)cc1C[C@H](C)C(=O)O)[C@H](C(=O)O)[C@H]2c1ccc2c(c1)OCO2,outcome,[3],inactive
same,outcome,[4],inactive
same,outcome,[6],inactive
